46 sequences from PMC13541613, “GHT-SELEX demonstrates unexpectedly high intrinsic sequence specificity and complex DNA binding of many human transcription factors” can be followed below.

What all share (assay): HT-SELEX; 20 mM HEPES pH 7, 140 mM KCl, 5 mM NaCl, 1 mM K2HPO4, 2 mM MgSO4, 100 uM EGTA, ZnSO4, 0.1% Tween20; room temperature, 1 h; high values mean tight binding
Settings in all cases: protein: ivt; tags: eGFP (N-terminal); dsDNA, one strand shown

Assay [1] has as its target ZNF721 full-length (Homo sapiens, UniProt Q8TF20-2 1-923). An outline of the steps:
(§1)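 A tagged transcription factor, either full-length or its DNA-binding-domain fragment, was made in HEK293 lysate or cell-free extract, immobilised on beads and incubated with a randomized 40-base DNA library for 1 h at room temperature in HEPES/KCl low-stringency buffer containing Tween20. Washed beads were heat-eluted, and the bound DNA was PCR-amplified over successive cycles and Illumina-sequenced at ~3 million 60 bp reads per sample. The binding signal is the relative k-mer count in selected reads, where a higher value means tighter binding.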

Assay [2] has as its target ZNF721 DBD1 (Homo sapiens, UniProt Q8TF20-2 29-461). An outline of the steps:
as §1

The target of assay [3] is ZNF721 DBD2 (Homo sapiens, UniProt Q8TF20-2 395-923). The method, boiled down: as §1
Chain of ZNF721 DBD2 (Q8TF20 383-911): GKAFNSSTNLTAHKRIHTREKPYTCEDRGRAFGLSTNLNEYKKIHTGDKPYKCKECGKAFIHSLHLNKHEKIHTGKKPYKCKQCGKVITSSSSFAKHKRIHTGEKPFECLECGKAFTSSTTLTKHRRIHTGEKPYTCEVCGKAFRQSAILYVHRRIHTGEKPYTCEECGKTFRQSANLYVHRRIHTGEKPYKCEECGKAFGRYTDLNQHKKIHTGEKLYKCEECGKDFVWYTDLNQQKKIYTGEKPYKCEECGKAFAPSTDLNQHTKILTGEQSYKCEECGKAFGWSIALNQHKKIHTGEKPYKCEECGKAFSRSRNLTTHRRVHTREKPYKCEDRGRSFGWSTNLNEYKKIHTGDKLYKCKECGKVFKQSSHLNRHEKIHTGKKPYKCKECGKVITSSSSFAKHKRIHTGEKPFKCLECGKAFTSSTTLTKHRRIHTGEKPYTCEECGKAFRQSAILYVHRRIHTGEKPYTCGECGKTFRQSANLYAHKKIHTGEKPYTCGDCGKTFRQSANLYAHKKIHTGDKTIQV

Chain of ZNF721 DBD1 (Q8TF20 17-449): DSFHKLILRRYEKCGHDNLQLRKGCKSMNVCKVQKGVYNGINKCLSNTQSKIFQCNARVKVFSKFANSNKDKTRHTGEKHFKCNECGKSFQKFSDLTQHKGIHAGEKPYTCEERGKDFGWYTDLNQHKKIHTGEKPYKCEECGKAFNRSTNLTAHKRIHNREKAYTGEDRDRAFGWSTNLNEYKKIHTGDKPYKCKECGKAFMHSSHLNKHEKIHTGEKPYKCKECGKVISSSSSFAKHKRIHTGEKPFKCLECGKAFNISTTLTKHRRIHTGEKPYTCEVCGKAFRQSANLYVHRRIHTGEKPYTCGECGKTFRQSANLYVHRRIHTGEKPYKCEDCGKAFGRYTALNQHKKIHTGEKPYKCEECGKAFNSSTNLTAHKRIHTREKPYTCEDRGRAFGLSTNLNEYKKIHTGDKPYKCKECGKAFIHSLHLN
Chain of ZNF721 full-length (Q8TF20 other isoform, or with tags, fused parts or gaps): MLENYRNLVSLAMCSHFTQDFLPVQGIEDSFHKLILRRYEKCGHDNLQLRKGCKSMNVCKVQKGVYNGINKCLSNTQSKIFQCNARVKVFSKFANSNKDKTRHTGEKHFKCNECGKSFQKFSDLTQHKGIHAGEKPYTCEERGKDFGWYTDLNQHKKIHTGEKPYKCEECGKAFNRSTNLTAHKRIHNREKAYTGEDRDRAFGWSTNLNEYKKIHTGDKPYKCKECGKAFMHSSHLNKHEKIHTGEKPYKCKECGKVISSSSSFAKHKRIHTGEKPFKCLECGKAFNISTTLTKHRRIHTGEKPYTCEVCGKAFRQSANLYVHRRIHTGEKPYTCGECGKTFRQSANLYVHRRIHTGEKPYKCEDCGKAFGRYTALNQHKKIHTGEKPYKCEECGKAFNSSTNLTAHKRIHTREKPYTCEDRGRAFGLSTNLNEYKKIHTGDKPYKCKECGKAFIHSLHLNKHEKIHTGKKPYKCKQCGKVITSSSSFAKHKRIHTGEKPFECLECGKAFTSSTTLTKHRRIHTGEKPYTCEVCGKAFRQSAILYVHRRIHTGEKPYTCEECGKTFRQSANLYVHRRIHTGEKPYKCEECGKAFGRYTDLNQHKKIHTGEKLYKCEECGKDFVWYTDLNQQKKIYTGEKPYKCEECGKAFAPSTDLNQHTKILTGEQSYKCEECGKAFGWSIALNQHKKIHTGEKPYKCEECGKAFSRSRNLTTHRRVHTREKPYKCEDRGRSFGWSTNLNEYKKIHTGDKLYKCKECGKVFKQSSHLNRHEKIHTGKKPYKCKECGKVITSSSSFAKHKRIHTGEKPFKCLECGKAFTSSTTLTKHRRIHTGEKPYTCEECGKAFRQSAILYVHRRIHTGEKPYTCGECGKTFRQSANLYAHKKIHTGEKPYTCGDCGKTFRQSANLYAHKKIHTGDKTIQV

For CCCGACCACC, the binding signal in assay [1] was found to be 0.125 relative 10-mer count; in assay [2], 0.00491 relative 10-mer count; in assay [3], 0.00372 relative 10-mer count.
For CCACGCCCCC, the binding signal in assay [1] turned out to be 0.187 relative 10-mer count; in assay [2] it was 0.00605 relative 10-mer count; in assay [3], 0.0024 relative 10-mer count.
In the case of ACCCACCCGC, the binding signal in assay [1] was found to be 0.102 relative 10-mer count; in assay [2], 0.00316 relative 10-mer count; in assay [3], 0.00276 relative 10-mer count.
In the case of CGCCACCACC, the binding signal was 0.108 relative 10-mer count in assay [1], 0.00468 relative 10-mer count in assay [2] and 0.00384 relative 10-mer count in assay [3].
As to GGGGGAGGGA, the binding signal in assay [1] stood at 0.151 relative 10-mer count; in assay [2], 0.00936 relative 10-mer count; in assay [3] it was 0.00384 relative 10-mer count.
For GCCCCCCACC, the binding signal in assay [1] was 0.171 relative 10-mer count; in assay [2], 0.00693 relative 10-mer count; in assay [3], 0.00455 relative 10-mer count.
CCACCTACCC: the binding signal in assay [1] came out at 0.112 relative 10-mer count; in assay [2], 0.00527 relative 10-mer count; in assay [3] it was 0.00455 relative 10-mer count.
For the sequence CGCCCCACCA, the binding signal turned out to be 0.117 relative 10-mer count in assay [1], 0.00362 relative 10-mer count in assay [2] and 0.00312 relative 10-mer count in assay [3].
For the sequence CAAAAAAAAC, the figures for the binding signal in assay [1], in assay [2] and in assay [3] were 0.123 relative 10-mer count, 0.00243 relative 10-mer count and 0.0838 relative 10-mer count, respectively.
In the case of CCACACCCCA, the binding signal in assay [1] stood at 0.124 relative 10-mer count; in assay [2], 0.00472 relative 10-mer count; in assay [3], 0.00503 relative 10-mer count.
With AGGTGGGTGG, the binding signal in assay [1] was 0.149 relative 10-mer count; in assay [2] it was 0.00642 relative 10-mer count; in assay [3], 0.00443 relative 10-mer count.
With CCACACCCAC, the binding signal came to 0.128 relative 10-mer count in assay [1], 0.00605 relative 10-mer count in assay [2] and 0.00515 relative 10-mer count in assay [3].
Taken in the same sequence, the figures for CCACCACCCC were 0.455 relative 10-mer count, 0.0194 relative 10-mer count and 0.00419 relative 10-mer count.
Regarding CCCACACCAC, the binding signal in assay [1] came to 0.137 relative 10-mer count; in assay [2], 0.00541 relative 10-mer count; in assay [3], 0.00503 relative 10-mer count.
Turning to CTTCATACTC, the binding signal in assay [1] worked out at 0.167 relative 10-mer count; in assay [2] it was 0.271 relative 10-mer count; in assay [3], 0.00132 relative 10-mer count.
With ACACCCACCC, the binding signal in assay [1] is 0.171 relative 10-mer count; in assay [2], 0.0105 relative 10-mer count; in assay [3], 0.00336 relative 10-mer count.
Take AAAAAAGAAG: the binding signal in assay [1] amounted to 0.101 relative 10-mer count; in assay [2], 0.0198 relative 10-mer count; in assay [3] it was 0.0207 relative 10-mer count.
As to CCCTCACCAC, the binding signal turned out to be 0.104 relative 10-mer count in assay [1], 0.00482 relative 10-mer count in assay [2] and 0.00587 relative 10-mer count in assay [3].
In the case of CCCACCCACA, the figures for the binding signal in assay [1], in assay [2] and in assay [3] were 0.171 relative 10-mer count, 0.00688 relative 10-mer count and 0.00959 relative 10-mer count, respectively.
Turning to CGCCCGCCCC, the binding signal in assay [1] turned out to be 0.126 relative 10-mer count; in assay [2], 0.00408 relative 10-mer count; in assay [3] it was 0.00144 relative 10-mer count.
As to CCCTCCCCCC, the values for the binding signal in assay [1], in assay [2] and in assay [3] were 0.342 relative 10-mer count, 0.0158 relative 10-mer count and 0.00515 relative 10-mer count, respectively.
Consider CCGAAAAAAG, for which the binding signal in assay [1] was 0.106 relative 10-mer count; in assay [2], 0.016 relative 10-mer count; in assay [3], 0.0415 relative 10-mer count.
For GCCCCCCGCC, the results for the binding signal in assay [1], in assay [2] and in assay [3] were 0.123 relative 10-mer count, 0.00477 relative 10-mer count and 0.003 relative 10-mer count, respectively.
Taken in the same sequence, the figures for CCAACCCCCA were 0.13 relative 10-mer count, 0.00486 relative 10-mer count and 0.00168 relative 10-mer count.
CCGCCACCCC: the binding signal in assay [1] was found to be 0.307 relative 10-mer count; in assay [2], 0.0102 relative 10-mer count; in assay [3], 0.0018 relative 10-mer count.
In the case of CCCGCGCCCC, the results for the binding signal in assay [1], in assay [2] and in assay [3] were 0.146 relative 10-mer count, 0.00505 relative 10-mer count and 0.0018 relative 10-mer count, respectively.
Turning to ACACTTCATA, the binding signal in assay [1] turned out to be 0.548 relative 10-mer count; in assay [2], 0.649 relative 10-mer count; in assay [3], 0.00144 relative 10-mer count.
CCCCGTCCCC: the values for the binding signal in assay [1], in assay [2] and in assay [3] were 0.212 relative 10-mer count, 0.00789 relative 10-mer count and 0.00192 relative 10-mer count, respectively.
In the case of CAACAAAACA, the binding signal in assay [1] came to 0.111 relative 10-mer count; in assay [2] it was 0.00174 relative 10-mer count; in assay [3], 0.116 relative 10-mer count.
Turning to CCCCAACACC, the binding signal in assay [1] amounted to 0.114 relative 10-mer count; in assay [2] it was 0.00417 relative 10-mer count; in assay [3], 0.00324 relative 10-mer count.
As to CCACGTCCCC, the binding signal is 0.11 relative 10-mer count in assay [1], 0.00376 relative 10-mer count in assay [2] and 0.00252 relative 10-mer count in assay [3].
Regarding CTTCATACAC, the binding signal stood at 0.291 relative 10-mer count in assay [1], 0.384 relative 10-mer count in assay [2] and 0.00132 relative 10-mer count in assay [3].
In the case of CCCCCCCGCC, the binding signal in assay [1] was 0.204 relative 10-mer count; in assay [2] it was 0.00706 relative 10-mer count; in assay [3], 0.00276 relative 10-mer count.
Consider CCCCCCACCG, for which the values for the binding signal in assay [1], in assay [2] and in assay [3] were 0.17 relative 10-mer count, 0.00605 relative 10-mer count and 0.0036 relative 10-mer count, respectively.
Take AACAGCATGA: the binding signal came to 0.198 relative 10-mer count in assay [1], 0.00188 relative 10-mer count in assay [2] and 0.308 relative 10-mer count in assay [3].
As for CCACCCTCAC, the binding signal amounted to 0.103 relative 10-mer count in assay [1], 0.00427 relative 10-mer count in assay [2] and 0.00791 relative 10-mer count in assay [3].
CGCTTTTTTC: the binding signal in assay [1] stood at 0.258 relative 10-mer count; in assay [2], 0.0622 relative 10-mer count; in assay [3], 0.0303 relative 10-mer count.
On to CCCCCACCCG, for which the binding signal in assay [1] came out at 0.174 relative 10-mer count; in assay [2], 0.00587 relative 10-mer count; in assay [3], 0.00384 relative 10-mer count.
Taken in the same sequence, the figures for CTCCCCCTCC were 0.14 relative 10-mer count, 0.00784 relative 10-mer count and 0.00324 relative 10-mer count.
Consider CCCGCCCCCG, for which the values for the binding signal in assay [1], in assay [2] and in assay [3] were 0.13 relative 10-mer count, 0.00482 relative 10-mer count and 0.00144 relative 10-mer count, respectively.
On the same counts, the results for AAAAGCAGCA are 0.304 relative 10-mer count, 0.00578 relative 10-mer count and 0.296 relative 10-mer count.
Taken in the same sequence, the figures for AGCAGTACCA were 0.118 relative 10-mer count, 0.0341 relative 10-mer count and 0.0533 relative 10-mer count.
In the case of CCCCGCCCGC, the figures for the binding signal in assay [1], in assay [2] and in assay [3] were 0.115 relative 10-mer count, 0.00417 relative 10-mer count and 0.0018 relative 10-mer count, respectively.
For CCCCCTCCCA, the binding signal in assay [1] stood at 0.157 relative 10-mer count; in assay [2] it was 0.00784 relative 10-mer count; in assay [3], 0.00455 relative 10-mer count.
On the same counts, the results for AGCTATACCA are 0.14 relative 10-mer count, 0.0816 relative 10-mer count and 0.003 relative 10-mer count.
As to GCACCACCCC, the binding signal in assay [1] is 0.103 relative 10-mer count; in assay [2], 0.00358 relative 10-mer count; in assay [3], 0.00815 relative 10-mer count.
